Data from PubChem BioAssay AID1159580 (chemical genetic matrix, 2015).
In all, about 5,500 compounds went through this assay and about 2,000 (36%) were called active. Another 18% or so got no clear call; they are omitted. No stated cut-off is given here; in the data, active means normalized growth mostly below about 0.91 (no sharp cut-off); inconclusive means no clear call, values can overlap the other calls; inactive means mostly above about 0.92. The list shows a part of the results.

Test: chemical genetic growth profiling, strain panel (AID 1159580);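 further: tested at 20 µM; growth read once vehicle control cultures reached saturation at 30 °C; 1 = growth at the plate median or of vehicle wells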
Settings: S. cerevisiae deletion strains, growth OD

Measured: normalized growth

C=CCC1C(=O)N(S(=O)(=O)c2ccc(Cl)cc2)N=C1CCC (stereo unspecified)
inactive: locus YAR019C, strain CDC15, stronger effect = lower value 0.992 | locus YBL105C, strain PKC1, stronger effect = lower value 0.994 | locus YBR135W, strain CKS1, stronger effect = lower value 0.998 | locus YBR136W, strain MEC1, stronger effect = lower value 0.987 | locus YBR160W, strain CDC28, stronger effect = lower value 0.997 | locus YDL017W, strain CDC7, stronger effect = lower value 0.996 | locus YDL028C, strain MPS1, stronger effect = lower value 0.995 | locus YDL101C, strain DUN1, stronger effect = lower value 0.991 | locus YDL108W, strain KIN28, stronger effect = lower value 0.989 | locus YDL132W, strain cdc53, stronger effect = lower value 0.994 | locus YDL214C, strain PRR2, stronger effect = lower value 0.951 | locus YDR052C, strain DBF4, stronger effect = lower value 0.999 | locus YDR054C, strain cdc34, stronger effect = lower value 0.996 | locus YDR226W, strain ADK1, stronger effect = lower value 0.996 | locus YDR477W, strain SNF1, stronger effect = lower value 0.981 | locus YER123W, strain YCK3, stronger effect = lower value 0.961 | locus YER133W, strain GLC7, stronger effect = lower value 0.986 | locus YFL009W, strain cdc4, stronger effect = lower value 0.993 | locus YFL029C, strain CAK1, stronger effect = lower value 0.984 | locus YFR003C, strain YPI1, stronger effect = lower value 0.996 | locus YFR019W, strain FAB1, stronger effect = lower value 0.977 | locus YFR028C, strain CDC14, stronger effect = lower value 0.991 | locus YGR040W, strain KSS1, stronger effect = lower value 0.97 | locus YGR052W, strain FMP48, stronger effect = lower value 1.06 | locus YGR092W, strain DBF2, stronger effect = lower value 0.997 | locus YHR030C, strain SLT2, stronger effect = lower value 1.05 | locus YHR079C, strain IRE1, stronger effect = lower value 0.97 | locus YHR082C, strain KSP1, stronger effect = lower value 1.01 | locus YHR205W, strain SCH9, stronger effect = lower value 0.972 | locus YIL147C, strain SLN1, stronger effect = lower value 0.992 | locus YJL095W, strain BCK1, stronger effect = lower value 0.993 | locus YJL128C, strain PBS2, stronger effect = lower value 0.943 | locus YJL157C, strain FAR1, stronger effect = lower value 0.983 | locus YJR016C, strain ILV3, stronger effect = lower value 0.994 | locus YJR066W, strain TOR1 (second series), stronger effect = lower value 0.978 | locus YJR066W, strain TOR1, stronger effect = lower value 0.986 | locus YKL048C, strain ELM1, stronger effect = lower value 0.962 | locus YKL067W, strain YNK1, stronger effect = lower value 0.964 | locus YKL101W, strain HSL1, stronger effect = lower value 0.942 | locus YKL193C, strain SDS22, stronger effect = lower value 0.995 | locus YKL203C, strain TOR2, stronger effect = lower value 1.04 | locus YLR113W, strain HOG1, stronger effect = lower value 0.887 | locus YLR133W, strain CKI1, stronger effect = lower value 0.965 | locus YLR403W, strain SFP1, stronger effect = lower value 1 | locus YML070W, strain DAK1, stronger effect = lower value 0.963 | locus YMR001C, strain CDC5, stronger effect = lower value 0.991 | locus YMR205C, strain PFK2 (second series), stronger effect = lower value 0.966 | locus YMR277W, strain FCP1, stronger effect = lower value 0.999 | locus YNL006W, strain LST8, stronger effect = lower value 0.999 | locus YNL020C, strain ARK1, stronger effect = lower value 0.962 | locus YNL161W, strain CBK1, stronger effect = lower value 0.994 | locus YNL183C, strain NPR1, stronger effect = lower value 0.98 | locus YNL207W, strain RIO2, stronger effect = lower value 0.995 | locus YNL222W, strain SSU72, stronger effect = lower value 0.994 | locus YNL307C, strain MCK1 (second series), stronger effect = lower value 0.989 | locus YOL078W, strain AVO1, stronger effect = lower value 0.995 | locus YOL136C, strain PFK27, stronger effect = lower value 0.968 | locus YOR061W, strain CKA2, stronger effect = lower value 0.97 | locus YOR119C, strain RIO1, stronger effect = lower value 1.01 | locus YOR231W, strain MKK1, stronger effect = lower value 0.968 | locus YOR329C, strain SCD5, stronger effect = lower value 0.996 | locus YPL031C, strain PHO85, stronger effect = lower value 0.953 | locus YPL153C, strain RAD53, stronger effect = lower value 0.977 | locus YPL204W, strain HRR25, stronger effect = lower value 0.998 | locus YPL209C, strain IPL1, stronger effect = lower value 0.994 | locus YPL256C, strain CLN2, stronger effect = lower value 0.916 | locus YPR025C, strain CCL1, stronger effect = lower value 0.994 | locus YPR106W, strain ISR1, stronger effect = lower value 0.988 | locus YPR111W, strain DBF20, stronger effect = lower value 0.978 | strain NNK1, stronger effect = lower value 0.982 | strain TSCII, stronger effect = lower value 0.989
